Laboratory results taken from PubChem BioAssay.
For some of these results: Potency and affinity values are given separately. Active and inactive are the calls of the source. Unless noted, no rule for the calls is given here.

What was measured:
[1] = antimalarial activity against Dd2 strain (AID 2302;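 active = growth inhibition above 50% at the single 2 µM test dose, taken to imply half-maximal potency below 2 µM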;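 also: 0% = DMSO untreated growth and 100% = chloroquine plus artemisinin killed control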); details: P. falciparum Dd2 in RBCs, LDH growth readout, 72 h; at 2 µM; active compounds read high
[2] = human hepatoma cell viability loss – ATP luminescence, cytotoxicity control for P. falciparum antimalarial project, primary screen (AID 2303;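 active = inhibition above 50%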;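 also: 0% = DMSO wells and 100% = digitonin-killed cells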); details: HepG2 viability, 24-48 h, at 10 µM, active compounds read high
[3] = target: L-lactate dehydrogenase (Plasmodium falciparum (isolate CDC / Honduras)) (UniProt Q27743); assay: PfLDH activity inhibition – cell lysate, 3D7 strain, counter-screen for P. falciparum growth inhibition project (AID 2304);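 also: 0% = vehicle and 100% = reference inhibitor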; details: P. falciparum 3D7 crude extract, LDH APAD/NBT absorbance; at 2 µM; active compounds read high
[4] = inhibition of 3D7 malaria parasite growth – strain 3D7 (AID 2306);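 also: 0% = DMSO wells and 100% = chloroquine plus artemisinin control wells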; details: P. falciparum 3D7 erythrocytic growth, LDH absorbance, 72 h; at 2 µM; active compounds read high
[5] = target: Calcium-dependent protein kinase 1 (Plasmodium falciparum (isolate 3D7)) (UniProt P62344); assay: PfCDPK1 kinase inhibitors, biochemical, TCAMS library (AID 1159585; cut-off not given, nearly all actives have IC50 up to about 0.98 µM;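 also: inhibitors leave more ATP so luminescence rises with inhibition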); details: recombinant PfCDPK1, Kinase-Glo ATP depletion luminescence
[6] = target: Plasmodium falciparum protein kinase 6 (PK6, PF3D7_1337100) (UniProt Q8IDW1); assay: PfPK6 kinase inhibitors, biochemical, TCAMS library (AID 1159586); details: recombinant PfPK6, Kinase-Glo ATP depletion luminescence
[7] = target: Protein kinase 7 (PK7), Plasmodium falciparum 3D7 (PF3D7_0213400) (UniProt Q7YTF7); assay: inhibition of Plasmodium PK7 catalytic activity – biochemical, TCAMS antimalarial set, Kinase-Glo luminescence (AID 1159587); details: recombinant PfPK7, Kinase-Glo ATP depletion luminescence
[8] = target: Calcium-dependent protein kinase 4 (Plasmodium falciparum (isolate 3D7)) (UniProt Q8IBS5); assay: PfCDPK4 kinase inhibitors, biochemical, TCAMS library (AID 1159588; cut-off not given, nearly all actives have IC50 up to about 0.91 µM); details: recombinant PfCDPK4, Kinase-Glo ATP depletion luminescence
Sequence of Calcium-dependent protein kinase 4 (Plasmodium falciparum (isolate 3D7)) (Q8IBS5 whole entry, looked up): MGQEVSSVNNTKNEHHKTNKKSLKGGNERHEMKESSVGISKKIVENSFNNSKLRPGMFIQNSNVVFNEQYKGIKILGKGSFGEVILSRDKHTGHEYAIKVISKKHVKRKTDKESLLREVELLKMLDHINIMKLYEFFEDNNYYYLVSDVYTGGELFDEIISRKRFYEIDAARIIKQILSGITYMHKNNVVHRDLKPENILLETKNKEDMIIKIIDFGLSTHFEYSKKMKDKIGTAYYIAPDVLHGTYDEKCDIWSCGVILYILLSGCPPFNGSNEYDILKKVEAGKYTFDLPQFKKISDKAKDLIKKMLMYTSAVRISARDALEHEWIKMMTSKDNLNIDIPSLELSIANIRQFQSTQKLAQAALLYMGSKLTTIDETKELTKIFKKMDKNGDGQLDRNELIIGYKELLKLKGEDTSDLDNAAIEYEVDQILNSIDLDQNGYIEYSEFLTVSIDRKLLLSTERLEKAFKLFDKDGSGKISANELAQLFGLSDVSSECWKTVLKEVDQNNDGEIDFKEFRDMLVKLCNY

Sequence of Calcium-dependent protein kinase 1 (Plasmodium falciparum (isolate 3D7)) (P62344 whole entry, looked up): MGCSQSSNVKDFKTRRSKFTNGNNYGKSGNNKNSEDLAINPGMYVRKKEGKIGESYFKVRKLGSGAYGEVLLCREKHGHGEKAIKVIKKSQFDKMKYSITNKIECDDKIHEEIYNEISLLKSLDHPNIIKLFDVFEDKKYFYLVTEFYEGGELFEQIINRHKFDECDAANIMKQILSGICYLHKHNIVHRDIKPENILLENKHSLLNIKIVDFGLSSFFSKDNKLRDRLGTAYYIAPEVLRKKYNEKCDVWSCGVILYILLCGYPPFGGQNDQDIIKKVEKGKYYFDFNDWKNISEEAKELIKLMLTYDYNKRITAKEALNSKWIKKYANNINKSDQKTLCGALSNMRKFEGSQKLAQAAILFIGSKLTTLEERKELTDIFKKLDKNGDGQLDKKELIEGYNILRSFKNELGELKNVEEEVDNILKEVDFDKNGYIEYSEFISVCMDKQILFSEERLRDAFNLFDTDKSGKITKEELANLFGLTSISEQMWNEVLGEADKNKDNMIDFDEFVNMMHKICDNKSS
Sequence of Protein kinase 7 (PK7), Plasmodium falciparum 3D7 (PF3D7_0213400) (Q7YTF7 1-343): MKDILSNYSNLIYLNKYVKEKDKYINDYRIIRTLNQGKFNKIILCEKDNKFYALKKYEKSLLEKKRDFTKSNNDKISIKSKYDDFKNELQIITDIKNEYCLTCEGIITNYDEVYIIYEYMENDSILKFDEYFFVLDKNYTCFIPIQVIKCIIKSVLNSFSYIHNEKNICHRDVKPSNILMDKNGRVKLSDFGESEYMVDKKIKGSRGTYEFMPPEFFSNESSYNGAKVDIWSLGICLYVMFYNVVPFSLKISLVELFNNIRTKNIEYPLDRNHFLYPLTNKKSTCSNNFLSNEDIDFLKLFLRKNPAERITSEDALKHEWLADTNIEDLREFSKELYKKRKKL
Sequence of Plasmodium falciparum protein kinase 6 (PK6, PF3D7_1337100) (Q8IDW1 1-305): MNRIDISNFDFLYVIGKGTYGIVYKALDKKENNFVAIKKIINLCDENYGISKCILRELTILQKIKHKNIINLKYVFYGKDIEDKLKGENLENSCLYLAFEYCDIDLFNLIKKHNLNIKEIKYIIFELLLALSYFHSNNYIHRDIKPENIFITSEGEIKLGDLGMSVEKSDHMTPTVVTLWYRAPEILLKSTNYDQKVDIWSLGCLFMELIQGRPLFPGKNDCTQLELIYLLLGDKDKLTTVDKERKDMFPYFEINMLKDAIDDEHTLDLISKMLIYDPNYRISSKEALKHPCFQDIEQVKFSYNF
Sequence of L-lactate dehydrogenase (Plasmodium falciparum (isolate CDC / Honduras)) (Q27743 whole entry, looked up): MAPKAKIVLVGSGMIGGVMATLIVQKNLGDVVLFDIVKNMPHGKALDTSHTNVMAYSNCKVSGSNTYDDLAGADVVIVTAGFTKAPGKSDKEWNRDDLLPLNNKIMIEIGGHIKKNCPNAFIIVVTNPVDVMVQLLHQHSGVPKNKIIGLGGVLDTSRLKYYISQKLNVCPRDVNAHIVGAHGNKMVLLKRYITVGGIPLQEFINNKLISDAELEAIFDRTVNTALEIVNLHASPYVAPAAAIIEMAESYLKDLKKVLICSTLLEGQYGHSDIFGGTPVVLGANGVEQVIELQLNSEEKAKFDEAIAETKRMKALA

Cc1noc(-c2cccs2)c1C(=O)NCCc1cccc(Cl)c1
active: growth inhibition [1] 95% | growth inhibition [4] 97%
inactive: inhibition [2] -17% | inhibition [3] 0% | outcome [5] | outcome [6] | outcome [7] | outcome [8]

CCCc1cc(NC2CCN(C)CC2)nc(Nc2ccc(F)cc2)n1
active: growth inhibition [4] 95%
inactive: growth inhibition [1] 16% | inhibition [2] 20% | inhibition [3] -7% | outcome [5] | outcome [6] | outcome [7] | outcome [8]

CCc1cn2c3c(cc(C(=O)N[C@@H](Cc4ccccc4)[C@H](O)CNC4CCOCC4)cc13)N(C(C)C)S(=O)(=O)CC2
inactive: inhibition [2] 0% | inhibition [3] -2% | outcome [5] | outcome [6] | outcome [7] | outcome [8]
active: growth inhibition [1] 99% | growth inhibition [4] 98%

CN(C)Cc1ccc2cc(NC(=O)c3ccc(-c4ccc(Cl)cc4)cc3)ccc2c1
active: growth inhibition [4] 92%
inactive: growth inhibition [1] 22% | inhibition [2] 21% | inhibition [3] -3% | outcome [5] | outcome [6] | outcome [7] | outcome [8]

CN(C)c1ccc(C=C2SC(=O)NC2=Nc2ccccc2)cc1
active: growth inhibition [1] 96% | growth inhibition [4] 97%
inactive: inhibition [2] 42% | inhibition [3] 6% | outcome [5] | outcome [6] | outcome [7] | outcome [8]

Cc1cc(NN=Cc2ccccc2[N+](=O)[O-])c2ccc(F)cc2n1
inactive: inhibition [2] 32% | inhibition [3] -4% | outcome [5] | outcome [6] | outcome [7] | outcome [8]
active: growth inhibition [1] 100% | growth inhibition [4] 101%

O=C(Nc1ccccc1Cl)N(Cc1cc(Cl)cc(Cl)c1)CC(O)COc1ccc(Cl)c(F)c1 (stereo not drawn)
active: growth inhibition [4] 93%
inactive: growth inhibition [1] 17% | inhibition [2] 0% | inhibition [3] 4% | outcome [5] | outcome [6] | outcome [7] | outcome [8]

Cc1cc2nc(-c3ccc(/C=C/C(=O)NCCCc4ccccc4)cc3)[nH]c2cc1C
inactive: growth inhibition [1] 13% | inhibition [2] 15% | inhibition [3] -4% | outcome [5] | outcome [6] | outcome [7] | outcome [8]
active: growth inhibition [4] 96%

CC[C@H]1CN(Cc2ccco2)CC[C@H]1CCCc1ccnc2ccc(O)cc12
active: growth inhibition [4] 93%
inactive: growth inhibition [1] 14% | inhibition [2] 31% | inhibition [3] -1% | outcome [5] | outcome [6] | outcome [7] | outcome [8]

N#Cc1cccc(COC(=O)C2=C(COc3ccccc3Cl)NC(=O)NC2c2c[nH]c3cnccc23)c1 (stereo not drawn)
inactive: growth inhibition [1] -3% | inhibition [2] 0% | inhibition [3] -1% | outcome [5] | outcome [6] | outcome [7] | outcome [8]
active: growth inhibition [4] 99%

O=C(c1cc(C(=O)NC2CCCCC2)c(=O)n(C2CCCCC2)c1)c1cc(F)ccc1O
active: growth inhibition [1] 98% | growth inhibition [4] 99%
inactive: inhibition [2] 22% | inhibition [3] -2% | outcome [5] | outcome [6] | outcome [7] | outcome [8]

COc1c(Br)cc(Br)cc1-c1ccc(CN2CC3CCC2CC3)[nH]1
active: growth inhibition [1] 100% | inhibition [2] 91% | growth inhibition [4] 98%
inactive: inhibition [3] -3% | outcome [5] | outcome [6] | outcome [7] | outcome [8]

Fc1ccc2nc(-c3cccc(-c4ccc(CN5CCCCC5)cc4)c3)[nH]c2c1
active: growth inhibition [1] 97% | growth inhibition [4] 99%
inactive: inhibition [2] 46% | inhibition [3] -2% | outcome [5] | outcome [6] | outcome [7] | outcome [8]

COCCNCc1ccc(-c2cccc(CN(C(=O)NCCc3ccccc3)C3CCN(Cc4ccccc4)CC3)c2)cc1
inactive: inhibition [2] 25% | inhibition [3] -4% | outcome [5] | outcome [6] | outcome [7] | outcome [8]
active: growth inhibition [1] 90% | growth inhibition [4] 88%

O=S(=O)(NCCN1CCCC1)c1ccc(-c2cccc(CNC3Cc4ccccc4C3)c2)cc1F
active: growth inhibition [1] 62% | growth inhibition [4] 98%
inactive: inhibition [2] 41% | inhibition [3] -1% | outcome [5] | outcome [6] | outcome [7] | outcome [8]

COc1cc(F)c2ncc(Cl)c(CCN3CCC(NCc4ccc5c(c4)OCCO5)CC3)c2c1
active: growth inhibition [1] 92% | growth inhibition [4] 97%
inactive: inhibition [2] 35% | inhibition [3] -7% | outcome [5] | outcome [6] | outcome [7] | outcome [8]

Cc1cc(N2CC=CCC2)nc(/N=C(\N)Nc2ccc(Cl)cc2)n1
active: growth inhibition [1] 78% | growth inhibition [4] 100%
inactive: inhibition [2] -2% | inhibition [3] -8% | outcome [5] | outcome [6] | outcome [7] | outcome [8]

CCN(CC)Cc1ccc2c(=O)cc(CCc3cccc(F)c3F)n(CC(=O)N(Cc3ccc(-c4ccc(C(F)(F)F)cc4)cc3)C(C)C)c2c1
active: growth inhibition [1] 63% | inhibition [2] 82% | growth inhibition [4] 102%
inactive: inhibition [3] -6% | outcome [5] | outcome [6] | outcome [7] | outcome [8]

COC1(C)Oc2ccc3cccc([N+](=O)[O-])c3c2C1=O (stereo not drawn)
active: growth inhibition [4] 98%
inactive: growth inhibition [1] -4% | inhibition [2] 3% | inhibition [3] -2% | outcome [5] | outcome [6] | outcome [7] | outcome [8]

CC(=O)Nc1ccc(CN(Cc2ccc(F)cc2)Cc2ccc3c(c2)OCO3)cc1
active: growth inhibition [1] 87% | growth inhibition [4] 91%
inactive: inhibition [2] 3% | inhibition [3] 6% | outcome [5] | outcome [6] | outcome [7] | outcome [8]

COc1ccc(NC(=O)Nc2cccc(-c3ccncc3)c2)cc1N1CCN(C)CC1
active: growth inhibition [1] 57% | growth inhibition [4] 98%
inactive: inhibition [2] 9% | inhibition [3] 5% | outcome [5] | outcome [6] | outcome [7] | outcome [8]

Cc1cc(Br)c(OCCCON2C(N)=NC(N)=NC2(C)C)c(Br)c1
active: growth inhibition [1] 97% | inhibition [2] 62% | growth inhibition [4] 95%
inactive: inhibition [3] -3% | outcome [5] | outcome [6] | outcome [7] | outcome [8]

COc1ccc(NC(=O)c2c(NC(=O)c3cccs3)sc3c2CCCC3)cc1
inactive: growth inhibition [1] 4% | inhibition [2] 4% | inhibition [3] 1% | outcome [5] | outcome [6] | outcome [7] | outcome [8]
active: growth inhibition [4] 97%

CCN(CC)CCCn1c(N)c(-c2nc3ccccc3[nH]2)c2nc(C#N)c(C#N)nc21
inactive: inhibition [2] 8% | inhibition [3] 2% | outcome [5] | outcome [6] | outcome [7] | outcome [8]
active: growth inhibition [1] 99% | growth inhibition [4] 100%

CNS(=O)(=O)c1ccc2c(c1)nc(C1CCN(CC3CCC(NC(=O)/C=C/c4ccc(Cl)c(Cl)c4)CC3)CC1)n2C (stereo not drawn)
inactive: inhibition [2] 5% | inhibition [3] -2% | outcome [5] | outcome [6] | outcome [7] | outcome [8]
active: growth inhibition [1] 96% | growth inhibition [4] 102%

c1ccc(-c2ccc(CNCCCNc3nc4ccccc4[nH]3)cc2)cc1
active: growth inhibition [4] 95%
inactive: growth inhibition [1] 0% | inhibition [2] 20% | inhibition [3] -4% | outcome [5] | outcome [6] | outcome [7] | outcome [8]

CCOc1cc(C(C)C)ccc1N1CCN(CCCCNC(=O)c2ccc(NC(=O)c3ccc(Cl)cc3)cc2)CC1
active: growth inhibition [1] 97% | growth inhibition [4] 101%
inactive: inhibition [2] 28% | inhibition [3] 4% | outcome [5] | outcome [6] | outcome [7] | outcome [8]

O=C1Nc2cccc3c2C1(CCCN1CCC(c2c[nH]c4cc(C(F)(F)F)ccc24)CC1)CCC3 (stereo not drawn)
active: inhibition [2] 91% | growth inhibition [4] 89%
inactive: growth inhibition [1] 37% | inhibition [3] -2% | outcome [5] | outcome [6] | outcome [7] | outcome [8]

COC(=O)c1c(NC(=O)c2cccc(C(F)(F)F)c2)sc2c1CCN(Cc1ccccc1)C2
inactive: inhibition [2] 9% | inhibition [3] 0% | outcome [5] | outcome [6] | outcome [7] | outcome [8]
active: growth inhibition [1] 61% | growth inhibition [4] 84%

O=C(Nc1cccc(C(F)(F)F)c1)N1CCOC(CCN2CCC(c3ccccc3)CC2)(c2ccc(Cl)c(Cl)c2)C1 (stereo not drawn)
active: growth inhibition [1] 69% | growth inhibition [4] 87%
inactive: inhibition [2] 15% | inhibition [3] 8% | outcome [5] | outcome [6] | outcome [7] | outcome [8]

COc1cc(CNC[C@@H](O)[C@H](Cc2ccccc2)NC(=O)c2cc(OC(C)C)cc(N3CCCS3(=O)=O)c2)cc(OC)c1
inactive: inhibition [2] -1% | inhibition [3] 0% | outcome [5] | outcome [6] | outcome [7] | outcome [8]
active: growth inhibition [1] 72% | growth inhibition [4] 97%

CCCC(C)Nc1nc(C)cc(NCCC(=O)Nc2ccccc2)n1 (stereo not drawn)
inactive: growth inhibition [1] 11% | inhibition [2] 12% | inhibition [3] -4% | outcome [5] | outcome [6] | outcome [7] | outcome [8]
active: growth inhibition [4] 96%

COc1ccc(-c2cncc3ccc(C(=O)NCCCn4ccnc4)nc23)cc1
active: growth inhibition [1] 99% | growth inhibition [4] 95%
inactive: inhibition [2] 28% | inhibition [3] -3% | outcome [5] | outcome [6] | outcome [7] | outcome [8]

CN1CCCN(Cc2cccc(-c3ccc(NS(=O)(=O)c4cccc5cccnc45)cc3)c2)CC1
inactive: inhibition [2] 44% | inhibition [3] 2% | outcome [5] | outcome [6] | outcome [7] | outcome [8]
active: growth inhibition [1] 87% | growth inhibition [4] 100%

O=C(Nc1cccc(CCNCc2ccccc2)c1)Nc1cccc2ccccc12
inactive: growth inhibition [1] 8% | inhibition [2] 13% | inhibition [3] 1% | outcome [5] | outcome [6] | outcome [7] | outcome [8]
active: growth inhibition [4] 102%

O=C(NCCCCCN1CCC(c2c[nH]c3ccccc23)CC1)Nc1ccc(I)c(Cl)c1
inactive: growth inhibition [1] 5% | inhibition [3] 3% | outcome [5] | outcome [6] | outcome [7] | outcome [8]
active: inhibition [2] 88% | growth inhibition [4] 99%

CCCC(C)NC(=O)[C@H](CC1CCCCC1)NC(=O)c1ccc(O)c(-c2cccc(C(F)(F)F)c2)c1 (stereo partly drawn)
active: growth inhibition [1] 98% | growth inhibition [4] 100%
inactive: inhibition [2] -5% | inhibition [3] 5% | outcome [5] | outcome [6] | outcome [7] | outcome [8]

O=C(NC1CCN(c2ccnc3cc(Cl)ccc23)C1)c1ccc(F)cc1 (stereo not drawn)
inactive: inhibition [2] 26% | inhibition [3] 4% | outcome [5] | outcome [6] | outcome [7] | outcome [8]
active: growth inhibition [1] 97% | growth inhibition [4] 94%

C=CCNc1cc(-c2ccccn2)nc(-c2ccccn2)n1
inactive: inhibition [3] -2% | outcome [5] | outcome [6] | outcome [7] | outcome [8]
active: growth inhibition [1] 79% | inhibition [2] 78% | growth inhibition [4] 94%

CC(C(=O)OCCOCn1cnc2c(=O)[nH]c(N)nc21)N(C)C(=O)OC(C)(C)C (stereo not drawn)
inactive: growth inhibition [1] -1% | inhibition [2] 28% | inhibition [3] 2% | outcome [5] | outcome [6] | outcome [7] | outcome [8]
active: growth inhibition [4] 87%

CN1CCN(c2ccnc3ccc(NC(=O)Nc4ccc(Cl)c(Cl)c4)cc23)CC1
inactive: growth inhibition [1] 17% | inhibition [2] 0% | inhibition [3] -4% | outcome [5] | outcome [6] | outcome [7] | outcome [8]
active: growth inhibition [4] 97%
